PubChem BioAssay AID1766 (National Center for Advancing Translational Sciences (NCATS), 2009)
Screen size: about 290,000 compounds; fewer than 10 were called active. Not shown: some 3% with an inconclusive outcome. The call rests on the fitted dose curve; in most records, active means well fitted curve in the direction sought with a large enough effect in the polarisation (not every such curve was filed as active); inconclusive means small, poorly fitted or top-dose-only effect, or effect the other way, or a change in a side signal; inactive means no such curve, though single readings can be large or run the other way; the % refers to the polarisation. Only a sample is shown.

test: qHTS Assay for Inhibitors Targeting the Menin-MLL Interaction in MLL Related Leukemias: Competition With Fluorescein Labeled MLL-derived Peptide; details: Fluorescence polarization, fluorescein-MLL peptide displacement from menin; series mostly up to 61.4 µM; FP activity change: at the top concentration; further: % of control where 0% means no effect
Source text: qHTS Assay for Inhibitors Targeting the Menin-MLL Interaction in MLL Related Leukemias NIH Chemical Genomics Center [NCGC] NIH Molecular Libraries Probe Centers Network [MLPCN] MLPCN Grant: MH084875-01A1 Assay Submitter (PI): Jolanta Grembecka, Tomasz Cierpicki, University of Virginia Translocations of the MLL (Mixed Lineage Leukemia) gene are frequently found in human leukemias affecting both children and adults. Fusion of MLL to one of more than 60 genes results in generation of oncogenic proteins upregulating Hox genes, which are vital to blood cell development. Patients harboring fusion of the MLL gene suffer from aggressive leukemias and respond poorly to available therapies. All of the oncogenic fusion proteins have a preserved N-terminal fragment of MLL that has been identified to interact with menin. It has been recently discovered that association with menin is critical to the leukemogenic activity of the MLL fusion oncoproteins. Selective targeting of the menin-MLL interaction could provide an attractive therapeutic approach to develop novel drugs for MLL-related leukemias. Small molecules blocking the menin-MLL interaction should reverse the oncogenic potential of MLL fusion proteins. We have developed and optimized a fluorescence polarization-based assay for the identification of Menin-MLL inhibitors. The assay was run employing two different MLL-derived peptides. The present assay uses a 12 amino acid peptide labeled with fluorescein at its N-terminus. This peptide consists of the menin high affinity binding motif from MLL and is potently bound by menin. Another peptide with a mutated sequence, labeled with Texas Red, was used in parallel as a less stringent screen for inhibitors.
The Menin protein, the MLL-wild type (w.t.) derived peptide (N-terminal 12 amino acids), the MLL-derived peptide labeled with Texas Red and the MLL-w.t. peptide labeled with Fluorescein were kindly supplied by laboratory of Dr. Jolanta Grembecka, University of Virginia. All protein and peptide solutions were stored in single use aliquots at -80C. The Eu3+ Cyrptate-conjugated mouse monoclonal antibody anti-6 Histidine (Eu3+-AB) and the Streptavidin-XL665 conjugate (XL665) were purchased from Cisbio International (Bedford, MA). All antibody and XL665 conjugate solution stocks were stored in single use aliquots at -20C. The Buffer components for all assays were purchased from Sigma-Aldrich (St. Louis, MO) and Invitrogen (Carlsbad, CA). FP Assay Reagents: 1. FP reaction buffer: 50 mM Tris-HCl pH 7.5, 50 mM NaCl, 1mM DTT. Before use, 0.05% BSA is added. 2. Menin protein, MLL-w.t. labeled with fluorescein, MLL-mutant peptide labeled with texas red. Stored in singe use aliquots at -80C. 3. MLL-w.t. unlabeled peptide as positive control: 10 uM final in FP buffer. FP Assay Procedure: 1. Prepare Menin at 200 nM, MLL-w.t.-fluorescein at 25 nM, and MLL-mutant-texas red at 50 nM mixture in FP buffer. 2. Prepare Menin at 200 nM, MLL-w.t.-fluorescein at 25 nM, MLL-mutant-texas red at 50 nM, and 10 uM MLL-w.t. unlabeled mixture in FP buffer. 3. Prepare MLL-w.t.-fluorescein at 25 nM and MLL-mutant-texas red at 50 nM mixture in FP buffer. 3. Dispense 4 ul per well of reagent in step 1 in columns 2, 4 - 48 in a black 1536 well plate, dispense 4 ul per well of reagents from steps 2 and 3 in columns 1 and 3 respectively. Incubate plate at ambient for 15 minutes. 4. Transfer 23 nl per well of compound to plate and incubate at ambient for 1 hr. 5. Read fluorescence polarization for each label using the PerkinElmer Envision. Envision protocol for fluorescein: FITC FP Dual Enh Mirror, Excitation filter 480, Emission filter (1) P-pol 535, Emission filter (2) S-pol 535 Envision protocol for texas red: FP Dual Enh Mirror, Excitation filter 555, Emission filter (1) P-pol 632, Emission filter (2) S-pol 632

FP activity change, inactive:
CC(C)(C)c1ccc(Cn2nnc3c(=O)[nH]c(C4CCCN(C(=O)c5ccco5)C4)nc32)cc1 (configuration not stated) 2.29%
C/C=C/C=N/NC(=O)c1ccncc1 -2.94%
CCC(=O)Nc1nc(C)c(C(=O)Nc2cccc(Cl)c2)s1 -0.766%
COC(=O)c1ccc(CN2C(=O)NC(c3ccccc3)(c3ccccc3)C2=O)o1 -3.74%
O=C(Nc1nnc(-c2ccccc2F)s1)c1ccccc1F 0.841%
S=c1[nH]c(-c2cccs2)cn1-c1ccccc1 -10%
Cc1ccc(-c2csc(N3CCN(c4cc5c(cc4Cl)nc(-c4ccncc4)n5CCOCCO)CC3)n2)cc1 -0.208%
CCOc1ccc(-n2c(SCC(=O)OC)nc3sc4c(c3c2=O)CCN(C)C4)cc1 6.86%
COC(=O)c1ccc(Nc2ncnc3sccc23)cc1 3.91%
Cc1ccc(NC(=O)Nc2cccnc2)cc1 -1.76%
Cc1ccc(N(Cc2ccccc2O)C(=O)c2ccccc2F)cc1 -5.27%
Cc1ccccc1NC(=S)NC(=O)Cc1ccc(Cl)cc1 -2.56%
O=C(NCCCO)c1cc2c([nH]c3ccccc32)c(-c2ccc(F)cc2)n1 -0.599%
Cc1cc(CNC(=O)C2CCC(=O)N(CCc3ccc(Cl)cc3)C2)no1 (configuration not stated) 4.02%
O=C1CCC([N+](=O)[O-])C(c2ccccc2Br)N1 (configuration not stated) -0.866%
CSc1nnc2ccc(-c3ccc(C)cc3)nn12 3.46%
Cc1ccc(C(=O)c2coc3ccc(O)c(CN(C)C)c23)cc1 -0.231%
CC1(C(=O)NCCc2c[nH]c3ccccc23)C=CC2(CCCCC2)N1C(=O)c1ccccc1 (configuration not stated) 0.914%
Cc1ccc(O)c(NC(=O)c2cc(-c3ccco3)on2)c1 11%
Cc1ccccc1NC(=O)CCOc1ccccc1 0.005%
Cc1ccc(SCC(CC(C)C)N2CCN(CCc3ccccc3)CCC2=O)cc1 (configuration not stated) 4.19%
NS(=O)(=O)c1ccc(CCNC(=O)c2nc(CS(=O)(=O)c3ccc(Cl)cc3)no2)cc1 -0.948%
O=C1CCN(Cc2ccccc2)CCN1[C@H](CSc1ccccc1)c1ccccc1 0.158%
CS(=O)(=O)N(CC(=O)N1CCCCCC1)c1cccc(Cl)c1Cl -2.08%
COc1ccc(NC(=O)N2CCCC2C(=O)NCc2ccccc2Cl)cc1 (configuration not stated) -7.57%
O=C(NCCCN1CCOCC1)C1CCCN(S(=O)(=O)N2CCCCC2)C1 (configuration not stated) 0.555%
Cc1cc(F)ccc1N1CCC(N2CCN(C)C(CCO)C2)CC1 (configuration not stated) -7.47%
Cc1cccc(C(=O)OC(C)CN2CCCC2)c1 (configuration not stated) 5.39%
Cc1cn([C@H]2CC(F)[C@@H](CO)O2)c(=O)[nH]c1=O (some centres not stated) -4.2%
CN1C(=O)CN2CCc3ccccc3C2c2cc(Cl)ccc21 (configuration not stated) -5.51%
C=C1C(=CC=C2CCC[C@@]3(C)[C@@H]2CC[C@H]3[C@H](C)CCCC(C)C)C[C@@H](O)C[C@@H]1O 9.09%
COc1ccc(NC2CCCN(C(=O)c3ccncc3)C2)cc1 (configuration not stated) -4.31%
COc1cccc(OCc2cc(C(=O)N3CCN(C(=O)c4ccco4)CC3)no2)c1 6.94%
Cc1ccc(-c2nc(-c3ccncc3)no2)c(C)c1 -1.78%
CN(Cc1ccccc1)C(=O)c1ccc(COc2ccccc2)cc1 -7.59%
COc1cccc(NC(=O)C2C(c3ccccc3)C2(Cl)Cl)c1 (configuration not stated) -0.0582%
CN(CCO)c1ccc(/C=N/Nc2nncc3ccccc23)cc1 -4.23%
CC(C)c1ccc(NC(=O)Cn2ncc3ccccc32)cc1 -5.91%
COc1ccc(-c2n[nH]c(C)c2-c2ccccc2OC)c(O)c1 -3.47%
CN(CCc1ccccc1)c1ccc([N+](=O)[O-])cn1 -0.677%
CC(C)(C)OC(=O)NC(Cc1ccccc1)C(=O)NC(CSC1CCCCO1)C(=O)NN (configuration not stated) -3.74%
CN(CC(=O)Nc1ccc(Cl)cc1)C(=O)CNC(=O)c1ccc2ccccc2c1 -0.426%
O=C(CCN1CCCO1)N1CCCC(N2CCN(c3cccc(C(F)(F)F)c3)CC2)C1 (configuration not stated) 3.51%
C/C(=N\NC(=O)c1ccoc1C)c1ccccc1O -0.0656%
CC(=O)Nc1ccc(NC(=O)CC2CCCC2)cc1 8.07%
COc1cccc2cc(C(N)=O)/c(=N\NC(=O)c3ccccc3)oc12 3.41%
COc1ccc(OC)c(/C(C)=N\NC(=O)c2cc3cc(Cl)ccc3n2C)c1 4.34%
CCCC[C@]12Cc3cc(OC)c(OC)cc3C(O1)C1=C(CC3(CCCCC3)OC1=O)O2 0.345% [at 11.7 µM]
O=C(COc1ccc(S(=O)(=O)Nc2cccc(C(F)(F)F)c2)cc1)N1CCOCC1 3.89%
O=C(CSc1nnnn1C1CCCC1)N1CCCCC1 0.177%
C[C@@H]1CC[C@@]2(OC1)O[C@H]1C[C@H]3[C@@H]4CC=C5C[C@@H](O)[C@H](O)C[C@]5(C)C4CC[C@]3(C)[C@H]1[C@@H]2C (some centres not stated) -14.6%
COc1c(O)c2c(=O)cc(OC)c3c4c(OC)cc(=O)c5c(O)c(OC)c6c(c(c1C[C@@](C)(O)[C@H]6C(C)=O)c23)c54 -8.66%
COCCNc1cc(-c2ccccc2)nc2cc(-c3cccc(F)c3)nn12 2.42%
COc1ccc(OC)c(NC(=O)CN(C)CCOc2ccc(Br)cc2)c1 -13.1%
CC(C)(c1ccccc1)c1ccc(OCCN2CCCC2)cc1 -1.58%
CCN(CC)c1ccc(/C=N/NC(=O)CNC(=O)c2cccs2)cc1 2.38%
O=C(Cc1cccs1)NCc1cccc(C(F)(F)F)c1 -0.128%
Cc1cc(S(=O)(=O)NCc2ccccn2)c(Cl)cc1Cl -0.167%
COc1ccccc1CNS(=O)(=O)c1ccc2c(c1)NC(=O)CS2 -0.943%
COc1ccc(CNS(=O)(=O)c2ccc(NC(=O)N3CCCCC3)cc2)cc1 -0.428%
Oc1ccc(-c2cccc(-c3ccc(O)cc3)c2)cc1 0.0539%
CCCn1c(=O)c(C(=O)Nc2cc(C)ccn2)c(O)c2ccccc21 1.11%
Cc1cccc(C)c1NC(=O)NC1=CCCN1C 0.307%
O=C(Nc1ccc(F)cc1)c1ccc(S(=O)(=O)NCc2cccnc2)cc1 -2.58%
CC(C)NC(=O)COCc1cc(-c2ccc3c(c2)OCO3)on1 1.18%
COc1ccc(/C=N/Nc2nc(-c3ccc(C)cc3)c(C#N)c(=O)[nH]2)cc1 4.62%
COc1ccc(NCCc2ccccn2)cc1 7.39%
COc1cc(Cl)ccc1OCc1cc(C(=O)N(C)CCc2c(C)n[nH]c2C)no1 5.22%
CCCCn1c(-c2cccc(C)c2)nc2cc3[nH]c(=O)c(C(C)C)nc3cc21 -1.86%
CCOc1ccc(N(C(=O)c2snc(C(N)=O)c2N)C(C(=O)NCC2CCCO2)c2c[nH]c3ccccc23)cc1 (configuration not stated) 0.995%
O=C1OC2(CCCCC2)CC2=C1C1O[C@](c3ccsc3)(Cc3ccccc31)O2 6.24% [at 11.7 µM]
O=C(c1noc2c1CCCC2)N1CCc2ccccc2C1 4.17%
O=C(Nc1ccc(Br)cc1F)C1CC(=O)N(C2CCCCC2)C1 (configuration not stated) -3.69%
O=C(Nc1cccc(Br)c1)c1ccc2snnc2c1 1.58%
CCn1nnnc1SCC(=O)Nc1ccc(N(C)C)cc1 7.93%
CC(C)CN(CC(C)C)C(=O)CN1c2cccc3cccc(c23)S1(=O)=O -0.109%
Cc1c(C)n(Cc2ccc(Cl)cc2)c2ccc(C(=O)NCCCN3CCOCC3)cc12 -1.82%
COc1ccc(/C=C/c2noc(-c3ccccc3OC(C)=O)n2)cc1 -1.92%
COc1ccc(C)cc1Nc1n[n+](-c2ccccc2)c(-c2cccc(Cl)c2Cl)s1 -4.87%
CN(Cc1ccccc1)C(=O)C1CCCN(c2ncnc3c2nc2n3CCCCC2)C1 (configuration not stated) 7.84%
C[n+]1cc(-c2ccccc2)oc1-c1ccccc1 2.02%
CS(=O)(=O)Nc1ccccc1N=C(c1ccccc1)c1ccccc1 -3.8%
O=S1(=O)CCOC[C@H](CC2CCCCC2)N1Cc1ccc(F)cc1 3.27%
Cc1cc(C)n2nc(CNS(=O)(=O)c3c(F)c(F)c(F)c(F)c3F)nc2n1 -0.766%
Cc1ccc(-c2ncc(Cl)cc2-c2ccc(S(C)(=O)=O)cc2)cn1 -0.497%
CCc1ccccc1NC(=S)Nc1cc(OC)c(NC(=O)C(C)C)cc1OC 2.06%
CC(=O)Oc1ccc(-c2cccc(C(=O)N3CCCCC3)c2)cc1 -1.05%
O=P(O)(O)OC[C@H](O)CO 1.8%
CCOCCCNC(=O)C1(O)c2cc(Br)ccc2NC(=O)N1c1ccc(C)c(C)c1 (configuration not stated) -1.16%
COC(=O)C1(C)NC(c2ccc(F)cc2)C2C(=O)N(c3ccccc3)C(=O)C21 (configuration not stated) 1.25%
Cc1cccc(OCCC(=O)Nc2ccccc2C(N)=O)c1 11.1%
COc1ccc2c(C(=O)c3ccc(C)cc3)n(CCC(N)=O)[n+]([O-])c2c1 -1.07%
Cc1ccc(N2CCN(C(=O)c3cccs3)CC2)c(C)c1 -3.88%
c1ccc(-c2ccc(OCCN3CCOCC3)cc2)cc1 -3.06%
COc1ccc(N(CC(=O)NCCSCc2cccc(Cl)c2)S(C)(=O)=O)cc1 -0.4%
COc1ccc(C(=O)O/N=C(\N)c2ccccn2)cc1[N+](=O)[O-] 2.14%
NS(=O)(=O)c1ccc2nc(NC(=O)C3=COCCO3)sc2c1 -3.94%
COc1ccc(N2CCN(C(=O)c3cccs3)CC2)cc1 -2.7%
CS(=O)(=O)N1CCCC(C(=O)Nc2ccccc2C(F)(F)F)C1 (configuration not stated) -2.75%
O=C(Nc1nnc(C2=COCCO2)o1)c1ccc([N+](=O)[O-])s1 -4.17%
CC1CCN(CC(O)COc2ccc(C(=O)c3ccccc3)cc2)CC1 (configuration not stated) -3.11%
CC(C)(O)c1ccccc1CC[C@H](SCC1(CC(=O)O)CC1)c1cccc(/C=C/c2ccc3ccc(Cl)cc3n2)c1 -1.58%
CCOc1ccc(CN2CCC(n3nccc3NC(=O)C3CC3)CC2)cc1CO 0.299%
COc1cc(/C=C/C(=O)O)cc(S(=O)(=O)Nc2ccccc2C(=O)NCCc2ccccc2)c1OC 3.17%
Cc1cc(=O)[nH]c(Nc2cccc(Br)c2)n1 0.992%
CCCc1cc(C(=O)Nc2ccc(Cl)cn2)cs1 -1.52%
Cc1ccc(S(=O)(=O)NCC2CCC(C(=O)N3CCOCC3)CC2)cc1 (configuration not stated) -11.9%
